# TNAP act DEA – human TNAP activation, intermediate phosphate acceptor; activation factor at 20 µM; AID 813; P05186; purified TNAP, CDP-star luminescence, 100 mM DEA, 30 min; stronger effect = higher value; scale: 0 levamisole-inhibited, 1 vehicle-only enzyme; 64,000 tested, under 10 active;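 active = activation factor of at least 2 at 20 µM, relative to controls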
# HePTP inhibitor – human HePTP phosphatase inhibition; AID 521; recombinant HePTP phosphatase activity, OD absorbance; P35236; inhibition, % at 20 µM; 110,000 compounds, 0.64% hits; in the data active = inhibition above about 50%;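 also: plate controls were vehicle for no effect and reference inhibitor for full effect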
# Calb biofilm kill – kills Candida albicans biofilms; C. albicans biofilm + clotrimazole, Alamar Blue; inhibition, % at 6 µM; 85,000 compounds, 0.14% hits; AID 834;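 active = inhibition above 20%; inactive = inhibition below 20%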;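 also: preformed 24 hr biofilms exposed to compound for 48 hr; 0% = biofilm without compound and 100% = blank killed by clotrimazole plus chlorhexidine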
# D1 mod – D1 dopamine receptor (human) allosteric modulation; B-score at 10 µM; 58,000 compounds, 5.9% hits; AID 641; HEK293 D1, CRE-luciferase, dopamine EC30 potentiation; actives deviate in either direction; P21728;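 active = luminescence count or its row- and column-corrected plate score outside the 99.7% band of the plate's sample wells, on either side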
# PLAP act – activators of human placental alkaline phosphatase; purified PLAP enzyme, luminescent substrate read-out; stronger effect = higher value; P05187; AID 696; activation fold at 20 µM; 96,000 compounds, 1.2% hits; in the data active = activation fold above about 2
# hDAT+cocaine – changed human dopamine transporter uptake under cocaine IC80; Q01959; LLC-PK1 hDAT cells, [14C]-dopamine uptake with cocaine IC80; actives deviate in either direction; B-score at 10 µM; 110,000 compounds, 1.3% hits; AID 449768;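 active = Z score or B-score, a plate-position-corrected score, falls beyond the plate's 99.7% confidence bounds, in either direction; inactive = both scores lie inside the 99.7% bounds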;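 also: scored against the spread of the other compound wells on the same plate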
# Target sequence (Q01959 whole entry, looked up): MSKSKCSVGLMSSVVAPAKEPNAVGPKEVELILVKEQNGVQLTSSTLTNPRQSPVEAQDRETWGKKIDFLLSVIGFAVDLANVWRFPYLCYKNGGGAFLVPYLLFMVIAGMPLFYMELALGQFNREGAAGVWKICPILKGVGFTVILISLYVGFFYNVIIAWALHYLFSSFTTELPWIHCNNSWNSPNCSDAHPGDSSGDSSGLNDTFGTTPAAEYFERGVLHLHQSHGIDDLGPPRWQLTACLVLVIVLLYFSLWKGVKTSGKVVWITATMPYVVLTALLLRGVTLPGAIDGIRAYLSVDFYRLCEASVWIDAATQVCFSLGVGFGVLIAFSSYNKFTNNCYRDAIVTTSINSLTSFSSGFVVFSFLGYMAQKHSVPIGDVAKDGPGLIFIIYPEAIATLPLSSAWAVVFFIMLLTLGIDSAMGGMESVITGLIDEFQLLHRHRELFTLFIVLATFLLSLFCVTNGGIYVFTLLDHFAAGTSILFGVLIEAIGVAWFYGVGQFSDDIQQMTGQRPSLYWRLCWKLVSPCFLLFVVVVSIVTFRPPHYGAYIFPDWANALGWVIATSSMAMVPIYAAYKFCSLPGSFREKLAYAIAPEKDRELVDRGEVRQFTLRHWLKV
# D1 mod confirm – confirmation of human D1 dopamine receptor allosteric modulators | shares compounds with D1 mod | luminescence at 10 µM | AID 642 | HEK293 D1 CRE-luciferase, dopamine EC30 potentiation; stronger effect = higher value | 2,200 compounds, 88% hits;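 active = luminescence in either of two replicates above the same-plate mean plus 3 SD of the low-dose dopamine control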
# D1 no dopamine – secondary test of D1 modulators: activity without dopamine; shares compounds with D1 mod; HEK293 D1 CRE-luciferase, luminescence, no dopamine; stronger effect = higher value; luminescence at 10 µM; 1,900 compounds, 0.8% hits; in the data active = luminescence above about 3900
# Isoprot counter – counter-screen for D1 modulators: isoproterenol response in HEK293 cells; shares compounds with D1 mod; HEK293 D1 CRE-luciferase, isoproterenol EC30 counter-screen; stronger effect = higher value; luminescence at 10 µM; 2,200 compounds, 63% hits; AID 647;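 active = luminescence in either replicate above plate mean of wells with a partly effective reference agonist dose plus 3 SD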;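 also: isoproterenol raises cAMP through native beta-adrenoceptor Gs so signal bypasses D1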
# The depositor's hits bear a star; x = no result shown. Many of the other results were omitted from the sample, so hits are more common in it than they were.
SMILES,TNAP act DEA,HePTP inhibitor,Calb biofilm kill,D1 mod,PLAP act,hDAT+cocaine,D1 mod confirm,D1 no dopamine,Isoprot counter
COc1ccccc1OCC(=O)c1[nH]c(C)c(C(C)=O)c1C,1,2.9,3.7,-0.123,1,1.17,x,x,x
OCCNc1nc(C2CC2)nc2c1nnn2Cc1ccccc1Cl,0.9,7.4,4.5,8.9*,0.9,-0.456,14928*,1728,2932
COc1cc(S(=O)(=O)N2CCCCCC2)ccc1-n1cnnn1,x,x,-2.4,x,1,-0.93,x,x,x
NC(=O)c1cc(Cc2ccccc2)sc1NC(=O)c1ccco1,0.9,2.2,0.8,8.44*,0.9,-0.716,15080*,1668,3656*
COc1ccc2c(c1OC)C(=O)N(c1cccc(C)c1)C2=O,1,6.2,x,4.6*,0.9,-0.406,10596*,1716,4244*
CCc1nc(SCCO)c2oc3ccccc3c2n1,1,-6.4,6.5,10.2*,0.8,-0.1,17028*,x,4752*
COc1ccc(CN(CCN(C)C)c2ccccn2)cc1,0.9,10.2,12.1,5.24*,x,0.0114,3680,1484,3100
CCn1cc(C(=O)N[C@H](C)c2ccccc2)c(=O)c2cc(F)c(N3CCN(C)CC3)cc21,x,x,3.3,x,1.6,-0.457,x,x,x
COC(=O)CSc1nc(C)cc(Oc2ccccc2)n1,0.9,10.1,7.5,12.3*,1,0.431,13148*,x,3404*
O=C(CSc1nc2ccccc2o1)N=Nc1c(O)n(CN2CCCC2)c2ccccc12,x,-4.7,x,x,x,x,x,x,x
O=C(OCCCCN1C(=O)c2ccccc2C1=O)c1n[nH]c2ccccc12,0.9,-1.3,-5.2,5.06*,2*,-0.151,7836*,1704,3260
Cc1cc(=O)c2n(Cc3ccc(Cl)cc3)nc[n+]2[nH]1,0.9,-3.9,3.9,4.72*,1,0.91,8876*,1700,2852
Cc1ccc(S(=O)(=O)N/N=C/c2c(Cl)cccc2Cl)cc1[N+](=O)[O-],x,-1.2,x,x,x,x,x,x,x
CC1=C(C(=O)Nc2ccc(Cl)cc2)C(c2ccc(Br)cc2)NC(=O)N1 (stereo not drawn),x,7.7,x,x,x,x,x,x,x
CN(C)Cc1c(O)ccc2occ(C(=O)c3ccccc3)c12,0.9,-0.1,5.2,0.501,0.9,0.657,x,x,x
CCCNc1nc2c(c(=O)[nH]c(=O)n2C)n1CCC(C)C,0.9,2.8,-4.2,7.52*,0.8,0.315,12920*,1500,4388*
COc1ccccc1OCCC(=O)OCCN1C(=O)c2ccccc2C1=O,0.9,7.3,2.8,x,1,-1.19,x,x,x
COc1ccc2nc(SCC(=O)Nc3ccccc3)[nH]c2c1,x,11.6,x,x,x,x,x,x,x
COc1ccc(Nc2cc(C)nc3nc(C)nn23)c(OC)c1,1,4.3,14.3,-0.352,x,-1.18,x,x,x
CCOC(=O)C1=C(N)n2c(s/c(=C\c3cccnc3)c2=O)=C(C(=O)OCC)C1c1cccnc1 (stereo not drawn),0.9,-7.1,-3.2,1.14,1,x,x,x,x
CCn1c2ccccc2c2cc(Nc3cc(C)nc4ncnn34)ccc21,1,10.6,4.2,7.47*,1.6,0.522,11088*,1852,3620*
COc1ccc(NC(=O)C2CCN(S(=O)(=O)c3cccc4cccnc34)CC2)cc1OC,0.9,42.2,7.2,3.63*,x,x,13296*,1648,3148*
CCCn1c(NCc2ccco2)nc2ccccc21,1,4.4,8.3,-1.61,1.1,-0.0175,x,x,x
C/C=C/Cn1c(SCCCc2ccccc2)nc2c1c(=O)[nH]c(=O)n2C,0.8,5.6,6.8,6.29*,1.2,0.634,8184*,1456,2764
COC(=O)c1cccc(N2C(=O)C(Cl)=C(N3CCOCC3)C2=O)c1,0.9,4.5,2.7,4.73*,1.2,-1,5740*,1648,2228
SMILES,TNAP act DEA,HePTP inhibitor,Calb biofilm kill,D1 mod,PLAP act,hDAT+cocaine,D1 mod confirm,D1 no dopamine,Isoprot counter
Cc1ccc(N2CCN(C(=O)Nc3ccc(Cl)cc3Cl)CC2)cc1,x,0.6,x,x,x,x,x,x,x
CC(=O)N1CCC2(CC1)C(C#N)=C(N)Oc1c2sc2nc(C)cc(C)c12,0.9,1.8,16.1,4.89*,1.1,-0.805,14572*,1432,2768
CCc1nc(OCCN(CC)CC)c2oc3ccccc3c2n1,1,3.6,9.7,2.03,1.4,-1.41,x,x,x
Cc1ccc(N2CC(c3nc4ccccc4[nH]3)CC2=O)c(C)c1 (stereo not drawn),1,-11.1,8.8,10.9*,x,0.155,6760,1648,2384
CCOC(=O)c1sc(NC(=O)/C=C/c2cccc([N+](=O)[O-])c2)c(C(=O)OCC)c1C,x,-0.4,x,x,x,x,x,x,x
COc1cc(CN(C)CC(=O)c2[nH]c(C)c(C(C)=O)c2C)ccc1OC(F)F,0.8,1.0,x,5.02*,1.1,1,7936*,1244,4104*
COc1ccc(/C=C/C(=O)NCCSCc2ccc(Cl)cc2)cc1,x,2.2,x,x,x,x,x,x,x
CC(C)(C)SCC(O)Cn1c2ccccc2c2ccccc21 (stereo not drawn),x,-1.8,x,x,x,x,x,x,x
Cc1cc(-n2nc(C)cc2C)nc(NS(=O)(=O)c2ccccc2)n1,0.9,8.5,8.9,3.79*,1.3,1.03,10456*,1500,2508
CC(=O)OCC[N+](C)(C)C,0.9,7.5,11.0,6.24*,x,-0.292,6608*,1464,3020*
CCn1c(C)nc2cc(C(=O)OC(C(F)(F)C(F)F)C(F)(F)C(F)F)ccc21,0.9,2.2,7.6,-0.618,1.4,-0.209,x,x,x
O=C(C(c1ccccc1)c1ccccc1)N1CCN(Cc2ccc(F)cc2)CC1,x,-6.2,x,x,x,x,x,x,x
Nc1nc(Nc2cccc(C(F)(F)F)c2)nc(C(F)(F)F)n1,0.8,3.1,0.8,7.98*,0.9,-0.307,15108*,1664,3868*
Cc1cc(Oc2ccccc2)nc(N)n1,1,2.3,-3.9,4.01*,0.9,1.31,9044*,x,2688*
CCOC(=O)CNC(=O)CSc1nc2cccnc2n1Cc1ccccc1,0.9,6.4,3.5,1.11,1.7,0.249,x,x,x
Brc1ccc(-c2nnc3n2-c2ccccc2CC3)cc1,1,12.2,3.4,3.9*,1.6,0.581,13056*,1744,3620*
CCOC(=O)C1=C(C)Nc2ncnn2C1/C=C/c1ccccc1 (stereo not drawn),0.9,8.5,7.7,2.83*,1,1.72,11572*,1448,3632*
CC(=O)Nc1nc(SCc2ccc(Cl)cc2Cl)n[nH]1,x,x,x,x,1,-0.596,x,x,x
CCOc1nc(C)ccc1-c1noc(-c2ccco2)n1,0.9,-5.5,2.6,7.25*,0.8,-0.51,16212*,1800,4260*
NC(=O)c1cc(-c2ccccc2)nc(N2CCOCC2)n1,0.9,1.8,5.1,9.84*,1,-0.0936,14624*,1472,4596*
COc1cc(C(=O)n2nnc3ccccc32)c([N+](=O)[O-])cc1OC,x,-2.5,x,x,x,x,x,x,x
COc1ccc(/C=N\NC(=O)CNc2ccc(C)cc2)cc1Br,x,3.5,x,x,x,x,x,x,x
